Test results published in PubChem BioAssay AID624352 (Sanford-Burnham Center for Chemical Genomics, 2012).
The whole screen tested about 360,000 compounds, of which about 2,600 (0.72%) were called active.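 The calls were made as follows: active = inhibition of the luminescence signal of 40% or more relative to plate controls, in a single-dose primary screen at 18.75 µM; inactive = the rest.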 This excerpt belongs to a sample that is enriched for actives.

Test: HIF-2a reporter inhibitors, primary screen, luminescence, 786-0 RCC cells (AID 624352)
Conditions: 786-0 RCC cells HIF-2a reporter, luciferase luminescence, overnight; at 18.8 µM; active compounds read high

inhibition, active:
CN1CCN(CCCNC(=O)c2ccc(/C=C3\Oc4ccccc4N(Cc4ccc(Cl)cc4)C3=O)cc2)CC1 89.4%, COc1ccc(NC(=O)/C(Cl)=C(/Cl)S(=O)Cc2ccc(C)cc2)cn1 (configuration not stated) 90.8%, Cc1nnnn1/C(=C\c1ccccc1)C(=O)OCC(=O)N1CC2(C)CC1CC(C)(C)C2 (configuration not stated) 50.7%, CN(c1ccc2nc3ccccc3c(=O)n2n1)C1CCCCC1 78.2%, CCCc1[nH]nc2c1C(c1ccc(Br)s1)C(C#N)=C(N)O2 (configuration not stated) 80.8%, Cc1cc(C)nc(S/C=C/C(=O)c2ccccc2)n1 69.1%, COc1ccc2c(c1OC)C(=O)OC2Nc1nc(-c2ccccc2)cs1 (configuration not stated) 57.8%, O=C(CCl)N(Cc1cccc([N+](=O)[O-])c1)c1cccc(Cl)c1 40.9%, COc1cccc2c(C)c(C(=O)O)[nH]c12 47%

inhibition, inactive:
Cc1cccc(C(=O)OC(C)C(=O)NC2CCCc3ccccc32)c1O (configuration not stated) 3.74%, CSC1=N/C(=C\C=C\c2cccs2)C(=O)S1 -28.6%, NC(N)=Nc1nc2ccc(Br)cc2c(=O)[nH]1 -20.2%, COCCN(C(=O)CCC(=O)Nc1ccccn1)C(C(=O)NCCC(C)C)c1ccc(OC)cc1 (configuration not stated) 12.7%, CN(Cc1cccs1)C(=O)CN1C(=O)c2ccccc2S1(=O)=O -66.1%, O=C1Nc2cc(C(=O)N3CCC(N4CCCCC4)CC3)ccc2S/C1=C\c1ccccc1 -25.5%, CN(C(=O)CN1C(=O)/C(=C/c2ccc(Cl)cc2)SC1=S)C1CCS(=O)(=O)C1 (configuration not stated) -14%, CN(C)/C=C(/C(=O)c1ccccc1)S(=O)(=O)c1ccc(Cl)cc1 -9.32%, NS(=O)(=O)c1cc(Cl)c(Cl)c(S(N)(=O)=O)c1 -2.27%, Brc1ccc2c(c1)[C@H]1OCC[C@H]1[C@@H](c1cccs1)N2 -2.71%, Cc1ccc(NC(=O)COC(=O)CN2CCCCCC2=O)c(C)c1 11.4%, c1ccc2cc(CCCc3cc4ccccc4cn3)ncc2c1 -39.5%, CN1C(=O)c2ccc(NC(=O)C3CCCCC3)cc2C1=O -8.6%, O=C(O)C1C2C=CC(O2)C1C(=O)NCCc1cccc(Cl)c1 (configuration not stated) -2.61%, COc1ccc(C(=O)COC(=O)CN2C(=O)C3CC=CCC3C2=O)c(OC)c1 (configuration not stated) -7.43%, CCCCSc1[nH]c(=O)c(C(=O)OCC)cc1C#N 5.92%, O=C(COC(=O)Cc1ccccc1F)NCCc1ccccc1 -1.26%, COc1ccc([N+](=O)[O-])cc1N(CC(=O)Nc1ccccc1C(=O)N1CCOCC1)S(C)(=O)=O 3.69%, CC(C)COc1ccc(C(=O)NNC(=O)CCC(=O)c2cccs2)cc1 -5.7%, Cc1ccccc1C(=O)N1CCC(C(=O)Nc2ccc(S(=O)(=O)N(C)C(C)C)cc2)CC1 16.4%, CCCNC(=O)C1(C)CCCN(Cc2c(C)nn(-c3ccccc3)c2C)C1 (configuration not stated) 6.85%, CCOc1ccc(S(=O)(=O)N2CCC(C(=O)NCc3ccccn3)CC2)cc1Cl 19.5%, COc1ccc(C(=O)NCC(c2ccco2)N2CCc3ccccc32)cc1OC (configuration not stated) 23%, Fc1ccc2c(c1)C(c1cccnc1)=NNC(c1cccs1)=N2 0.189%, COC(=O)c1c(NC(=O)C2CC(C)=C(C)CC2C(=O)O)sc2c1CCCCC2 (configuration not stated) 16%, CCOCCCN(C(=O)Cn1nnc(-c2ccc(OC)c(OC)c2)n1)C(CC)C(=O)NC1CCCC1 (configuration not stated) 18.1%, O=C(CCc1nnc2ccc(NCc3ccco3)nn12)Nc1cc(F)ccc1F -0.521%, COc1cccc(C(NC(C)=O)c2nc(-c3cnc4ccccc4c3)cs2)c1 (configuration not stated) -32.9%, CC(OC(=O)/C=C/c1ccccc1)C(=O)NC1CCCCC1C (configuration not stated) 8.8%, Cc1c[n+]([O-])ccc1[N+](=O)[O-] 3.58%, COc1ccccc1/C=C/C(=O)NC1CC2CCC1C2 (configuration not stated) -129%, C=CCOc1ccc(C(=O)Nc2ccccc2C(=O)N2CCCC2)cc1 -0.109%, CCSc1sc(CC)cc1C=O 18.8%, CC(C)CN(C(=O)c1ccc2c(c1)OCO2)C1CCS(=O)(=O)C1 (configuration not stated) 24.2%, CCN1CCN(C(=O)C2CCN(S(=O)(=O)c3cc(Cl)ccc3Cl)CC2)CC1 6.56%, Cc1cc(C)c(NC(=O)c2oc3ccccc3c2COc2ccccc2)c(C)c1 1.23%, CCCCc1c(-c2ccc(Cl)cc2)ncn1CCc1ccccc1OC -111%, COc1ccc(C2C(C#N)=C(N)Oc3n[nH]c(C)c32)cc1CN1CCN(c2ccc(F)cc2)CC1 (configuration not stated) 16.6%
